From PubChem BioAssay
Pf Dd2 inh – Plasmodium falciparum Dd2 growth inhibition. P. falciparum Dd2 growth, SYBR Green, 72 h. Potency, µM (doses to about 28.9 µM), most hits filed as inhibitors. 120,000 tested, 4.3% active. AID 1347417; active means well fitted inhibition curve with a large enough effect; further: nearly all actives have a fitted effect of over 65% in size
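Infected erythrocytes (Dd2, 0.3% parasitemia, 2.5% hematocrit final) are added to compound in RPMI-1640/Albumax II medium, grown 72 h at 37C in low oxygen, then lysed with saponin/Triton-X containing SYBR Green and read by fluorescence.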
Each line names hits and unclear results; the compound was inactive in the other large screens. Shown is part of a subset that was picked to be rich in hits.

Cc1ccc(C2=Nc3ccccc3N(CC(=O)NCc3ccc(F)cc3)C(=O)C2)cc1C	none
COc1ccc(-c2ccc(NS(=O)(=O)c3ccc(F)c(C(F)(F)F)c3)cc2)nn1	none
COCCN1CCCCCC(O)c2cc(C(=O)NCCCc3ccccc3)ccc21 (configuration not stated)	none
COC(=O)c1ccc(CN2C(=O)[C@@H]3C[C@@H](O)CN3C3(CN(C4CCN(C(C)=O)CC4)C3)C2=O)cc1	none
CCc1ccc(N2CC(c3noc(C4(c5ccccc5)CC4)n3)CC2=O)cc1 (configuration not stated)	none
Cc1ccc(NC(=O)CSc2nc(C)c(Cc3ccccc3)c(=O)[nH]2)cc1C	none
CN(C)C[C@@H]1CN(Cc2ccccc2)C[C@H]1NC(=O)c1ccncc1	none
Cc1cccc(CN2CCN(Cc3nc(-c4cccs4)oc3C)CC2CCO)n1 (configuration not stated)	Pf Dd2 inh 11.2µM
CCCCN(CCCNC(=O)c1cc(Nc2ccc(OC)c(OC)c2)nc2ccccc12)Cc1ccccc1	Pf Dd2 inh 2.2µM
CCCN1CCCC2(Cc3ccccc3CN(C(=O)Cc3ccccc3)C2)C1 (configuration not stated)	Pf Dd2 inh 6.31µM
Cc1ccc(-c2nocc2CCC(=O)N2CCC(Cc3ccccc3)CC2)cc1	none
Cc1ccccc1-c1nn(-c2ccc(F)cc2F)cc1CN1CCC[C@@H]1C(N)=O	none
COCCC(=O)N[C@@H]1CN(Cc2cccnc2)C[C@H]1CN(C)C	none
O=C(NCc1ccco1)C1CCc2nc(N3CCN(C(=O)C4CCC4)CC3)sc2C1 (configuration not stated)	none
CCc1ccccc1NC(=O)Cn1c(C)cc2nc3n(c(=O)c21)CCCCC3	none
Cn1cc(S(=O)(=O)c2cccc(Cl)c2)c(=O)c2cc(F)c(N3CCCCCC3)cc21	none
COCCS(=O)(=O)c1ncc(CN(C)C(C)c2ccon2)n1Cc1ccccc1 (configuration not stated)	none
CNCCN1C(=O)CC[C@H]2CN(c3nccc(C(F)(F)F)n3)CC[C@H]21	none
O=C(Nc1ccc2c(N3CCCCC3)ncnc2c1)c1ccsc1	Pf Dd2 inh 7.1µM
O=C1NC2(CCN(Cc3ccccc3C(F)(F)F)C2)COc2ccccc21 (configuration not stated)	none
COc1ccc(C(CNC(=O)c2ccc(C)cc2)N2CCOCC2)cc1 (configuration not stated)	none
Oc1ccccc1Nc1nc(-c2ccccc2)c2cc(Cl)ccc2n1	Pf Dd2 inh 5.01µM
CCCN(CC1CC1)C(=O)c1c(OCC2CC2)cc(=O)n2c1CCCCC2	none
CC1(c2ccccc2)CCCN(C(=O)c2ccnc(-n3cnnc3)c2)C1 (configuration not stated)	none
COCCCNc1nc2c(S(=O)(=O)c3ccc(C)cc3)nnn2c2ccccc12	none
O=C(N1CCC(Cc2nc(C3CC3)n[nH]2)CC1)C1(c2ccccc2)CC1	none
COc1ccc2c(c1)c1c(c(=O)n(-c3ccc(F)c(Cl)c3)c(=O)n1Cc1ccccc1F)n2C	none
CSc1ccc(/C=C/c2nc3ccccc3c(=O)n2-c2cccc(Cl)c2C)cc1	none
Cc1nc(N2CCC(NC(=O)c3cccnc3)CC2)cc(C(F)(F)F)n1	none
CCNC(=O)N1CCCN(S(C)(=O)=O)C(c2ccccc2)CC(=O)NCC1 (configuration not stated)	none
COc1ccc(-c2noc([C@@H]3CCCN3C(=O)c3ccc(OC)c(F)c3)n2)cc1	none
COCc1nc(CCNC(=O)C2CCC2)no1	none
CCC1COCCN1Cc1cn(-c2ccccc2)nc1-c1ccc(OC)cc1F (configuration not stated)	Pf Dd2 inh 13µM
O=C(C[C@@H]1O[C@H](CNS(=O)(=O)c2ccc(Cl)cc2)[C@@H](O)C1O)N1CCN(c2ccccc2)CC1 (some centres not stated)	none
CCOC(=O)C(C)NC(=O)c1c(C)oc2ncn(CC(C)C)c(=O)c12 (configuration not stated)	none
O=C(CCC1N=C2c3ccccc3N=C(SCc3cccc(Cl)c3)N2C1=O)N1CCN(c2ccccc2)CC1 (configuration not stated)	Pf Dd2 inh 11.2µM
CS(=O)(=O)N1C[C@@H](C(=O)Nc2ccc(N3CCOCC3)cc2)[C@H](c2ccncc2)C1	none
O=C(NCC1CCCO1)C1CCN(C(=O)c2ncn3c2COC(c2ccc(F)cc2)C3)CC1 (configuration not stated)	none
COc1ccc(NC(=O)Cn2cc(S(=O)(=O)c3ccccc3)c(=O)c3cc4c(cc32)OCO4)cc1	none
CCn1ncc(N2CCCC(CC(=O)NCc3ccc(Cl)cc3)C2)cc1=O (configuration not stated)	none
COCCn1ncc(N2CCC(NC(=O)c3ccc(C(C)C)cc3)CC2)cc1=O	none
CCN1C(=O)c2ccccc2Sc2ccc(NC(=O)Nc3ccccc3OC)cc21	none
CCC(=O)N1c2ccccc2CC1C(=O)NCCN1CCN(c2cccc(Cl)c2)CC1 (configuration not stated)	none
Cc1ccccc1OCc1nc2ccccc2n1Cc1ccccc1Cl	none
Cc1ccc(NC(=O)N[C@@H]2C=C(C(=O)NCC(N)=O)C[C@@H](O)[C@@H]2O)cc1	none
CS(=O)(=O)N1CCCN(Cc2cn[nH]c2-c2ccc(F)cc2)CCNC(=O)CC1c1ccccc1 (configuration not stated)	none
COCCNC(=O)CCSc1nc(-c2ccc(OC)cc2)cc(C(F)(F)F)n1	none
COc1ccc(-c2ccc3nnc(CNC(=O)c4sccc4C)n3n2)cc1	none
COc1cccc(-c2cnc([C@@H]3COCCN3Cc3ccccc3)[nH]2)c1	Pf Dd2 inh 11µM
CCOC(=O)c1cc(-c2ccccc2)n(CCC(=O)Nc2cc(C)cc(C)c2)c1C	Pf Dd2 inh 3.2µM
O=C(NCc1nnc2cc(-c3nc(C4CC4)no3)ccn12)c1cccc(Cl)c1	none
NCc1ccccc1Oc1ccc(F)c(Cl)c1	Pf Dd2 inh 11µM
COc1ccc(Cl)cc1NC(=O)CSC1=Nc2ccccc2C2=NC(CC(=O)NCc3cccs3)C(=O)N12 (configuration not stated)	Pf Dd2 inh 11µM
COc1cc(-c2ccnc3nc(CC(C)C)nn23)cc(OC)c1OC	none
CCNC(=O)[C@@H]1C[C@H](N)CN1C(=O)c1cnc(-c2cccnc2)nc1C	none
Cc1ccc(CN2CCC(CNc3ncnc4onc(-c5ccc(Cl)cc5)c34)CC2)cc1	Pf Dd2 inh 3.2µM
Cc1ncccc1C(=O)N1C[C@@H](COc2ccccc2)[C@H](C(N)=O)C1	none
Cc1ccc(NC(=O)N2CCc3c([nH]c4ccccc34)C2c2ccccc2F)c(Cl)c1 (configuration not stated)	Pf Dd2 inh 10µM
CCn1ncc(CN2CCCN(S(C)(=O)=O)C(c3ccccc3)CC(=O)NCC2)c1C (configuration not stated)	none
COCCn1ncc(N2CCC(C(=O)Nc3ccc(F)cc3F)C2)cc1=O (configuration not stated)	none
CCn1c2c(c(=O)n1Cc1ccccc1)CCN(C(=O)c1cccnc1)C2	none
COCCCNc1nc2c(S(=O)(=O)c3ccccc3)nnn2c2ccccc12	none
CN(C)CC(=O)N1Cc2ccccc2CC2(CCCN(CCc3ccccc3)C2)C1 (configuration not stated)	Pf Dd2 inh 5.01µM
COc1ccc(C(=O)Nc2nc3n(n2)C(c2ccccc2)C=C(c2ccccc2)N3)cc1 (configuration not stated)	none
CC(C)C1=NOC2(CCN(C(=O)c3ccccc3F)CC2)C1	none
